Records with an inconclusive call do not appear. Activity calls are given as the source filed them. Rule for the calls: active = hit-call score of the fitted dose curve at least 0.9, where 1 is the maximum; inconclusive = response in the unintended direction; inactive = score below 0.9.
target: rat Adrenergic Receptor, Alpha 2 (Adra2), Non-selective Binding, Adra2a (gene 25083) (UniProt P22909); assay: NVS_GPCR_rAdra2_NonSelective: NovaScreen (NVS) G Protein-Coupled Receptor Assay for rat Adrenergic Receptor, Alpha 2 (Adra2), Non-selective Binding (AID 2283299)
Sequence (P22909 whole entry, looked up): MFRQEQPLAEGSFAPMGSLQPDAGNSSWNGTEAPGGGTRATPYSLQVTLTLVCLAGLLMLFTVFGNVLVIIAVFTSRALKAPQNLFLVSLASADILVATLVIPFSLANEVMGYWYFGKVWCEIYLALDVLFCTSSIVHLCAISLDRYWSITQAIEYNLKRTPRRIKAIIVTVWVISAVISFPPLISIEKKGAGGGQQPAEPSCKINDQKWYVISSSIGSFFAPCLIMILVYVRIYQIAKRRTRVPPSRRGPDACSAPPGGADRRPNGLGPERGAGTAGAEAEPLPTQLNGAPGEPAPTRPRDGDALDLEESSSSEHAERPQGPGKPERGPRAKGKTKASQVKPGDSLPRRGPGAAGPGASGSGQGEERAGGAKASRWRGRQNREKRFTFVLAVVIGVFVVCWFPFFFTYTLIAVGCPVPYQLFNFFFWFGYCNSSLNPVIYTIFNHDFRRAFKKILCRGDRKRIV
Experimental: NVS_GPCR_rAdra2_NonSelective is a biochemical, single-readout assay that uses extracted gene-proteins from Rat cortical membranes in a tissue-based cell-free assay. Measurements were taken 1.25 hours after chemical dosing in a 48-well plate.NVS_GPCR_rAdra2_NonSelective is one of one assay component(s) measured or calculated from the NVS_GPCR_rAdra2_NonSelective assay. It is designed to make measurements of radioligand binding, a form of binding reporter, as detected with scintillation counting signals by Filter-based radiodetection technology.Data from the assay component NVS_GPCR_rAdra2_NonSelective was analyzed into 1 assay endpoint. This assay endpoint, NVS_GPCR_rAdra2_NonSelective, was analyzed in the positive analysis fitting direction relative to DMSO as the negative control and baseline of activity. Using a type of binding reporter, loss-of-signal activity can be used to understand changes in the binding as they relate to the gene Adra2a. Furthermore, this assay endpoint can be referred to as a primary readout, because the performed assay has only produced 1 assay endpoint. To generalize the intended target to other relatable targets, this assay endpoint is annotated to the gpcr intended target family, where the subfamily is rhodopsin-like receptor.
Binding assays used specific radioligands (tritiated, iodinated) with non-radioactive competitive displacement ligands in agonist or antagonist protocols (as indicated) and various reference compounds and inhibitors to titrate specific binding to receptors and transporters. Most enzyme assays (CYPs, kinases, phosphatases, proteases, HDACs) used recombinant protein and specific substrates (fluorescence mostly, some colorimetric and radioactive) and inhibitors, followed by a biochemical separation of substrate and product. All assays for the biochemical HTS were initially run in duplicate at a single concentration (10 uM for CYP450 assays and 25 uM for all others). […] Each assay was run with positive and negative controls, and concurrent controls on every plate. The follow-up (secondary) screen tested active chemical-pairs in concentration series, as well as a few additional assays not tested in the primary screen, some selected negative inactives, and several cases re-run in the concentration series for confirmatory purposes.

AC50, active:
O=c1[nH]sc2ccccc12 1.55 µM
NCc1cccc(C2CCN(C(=O)c3ccc(C#Cc4ccccc4F)o3)CC2)c1 14.4 µM
CN(C)c1ccc(C(=C2C=CC(=[N+](C)C)C=C2)c2ccc(N(C)C)cc2)cc1 1.15 µM
CCN(Cc1cccnc1)C(=O)c1cccc(Cl)c1[C@]1(C)C(=O)N(Cc2ccc(OC)cc2OC)c2ccc(Cl)cc21 6.92 µM
CCN(CC)C(=O)c1cc(S(=O)(=O)Cc2ccccc2)c(N2CCC(c3ccccc3)CC2)cc1N(CC)CCN(C)C 15.2 µM
COc1ccc2cc(S(=O)(=O)N[C@H](CC(=O)N[C@H](Cc3ccc(CN4[C@H](C)CCC[C@@H]4C)cc3)C(=O)N(C)C(C)C)c3ccc4c(c3)OCO4)ccc2c1 23.9 µM
CCOC(=O)O[C@H](C)OC(=O)c1ccc2c(c1)cc(C(=O)NC1CCN(C(C)C)CC1)n2Cc1cc(-c2ccc(Cl)s2)on1 5.66 µM
COc1cccc([C@H](O)C2CCN(CCc3ccc(F)cc3)CC2)c1OC 1.58 µM
Clc1cc(Cl)c2c(c1)N=C1CCCCCN1C2 1.57 µM
CC/C(=C(/CC)c1ccc(O)cc1)c1ccc(O)cc1 36.3 µM
CCCCCCCCCCCC[N+](C)(C)C 19.1 µM

Source: PubChem BioAssay (EPA / NIEHS)
